Assay results reported in PubChem BioAssay AID463173 (ICCB-Longwood Screening Facility, Harvard Medical School, 2010).
Hit rate of the full screen: of about 52,000 compounds, about 4,300 (8.3%) were called active. Cut-off read from the data, not from the text of the source: active = survival mostly below about 52% (no sharp cut-off); inactive = mostly above about 56%. Only a selection was taken, and actives are over-represented in it overall.

What follows are compounds tested on DeltatarO mutant (assay: S. aureus survival, RN4220 and DeltatarO strains – OD600, teichoic acid synthesis inhibitors, primary screen (AID 463173)). Settings: S. aureus RN4220 wild type/DeltatarO growth, OD600, 18 h, hits give low values, screened at 18.75 µg/mL (by protocol).

SMILES | survival
CCOC(=O)c1c(C)[nH]c(CCC(=O)NC(C)c2ccccc2)c1C (centres undefined) | 94% (inactive)
Cc1ccc(N2C(=O)C(CC(=O)Nc3ccc(F)cc3)N(Cc3ccc4c(c3)OCO4)C2=O)cc1 (centres undefined) | 70% (inactive)
Cc1ccccc1NC(=O)CSC1=Nc2ccccc2C2=NC(Cc3ccccc3)C(=O)N12 (centres undefined) | 84% (inactive)
CCOC(=O)CC(=O)CSc1nc2ccccc2c(=O)n1CCc1ccccc1 | 84% (inactive)
COc1ccc(N2CCN(Cc3cc(=O)oc4ccc(OC)cc34)CC2)cc1 | 86% (inactive)
COc1ccc(Cl)cc1Nc1sc(C(=O)c2ccccc2)c(N)c1C(=O)Nc1ccccc1 | 103% (inactive)
Cc1ccc(-n2c(=O)c3ccc(C(=O)NCc4ccco4)cc3n(Cc3ccccc3Cl)c2=O)cc1 | 99% (inactive)
O=C(CSc1nc(-c2ccccc2)no1)N1CCCCC1 | 39% (active)
CCc1ccc(NC(=O)c2sc3nc(C)c(Cl)c(C)c3c2NC(=O)c2ccccc2OC)cc1 | 130% (inactive)
COc1ccccc1C(=O)Nc1cc2c(cc1N1CCCCC1)n(C)c(=O)n2C | 78% (inactive)
COc1ccc(C2CC(=O)c3cc(-c4nc(-c5cccc([N+](=O)[O-])c5)cs4)c(=O)n(-c4ccc(OC)cc4)c3C2)cc1 (centres undefined) | 57% (inactive)
O=C(NCc1ccccc1Br)c1cnc2sc(N3CCCCCC3)nn2c1=O | 94% (inactive)
O=C(CCn1c(=O)c2cccn2c2cccnc21)N1CCN(c2cccc(C(F)(F)F)c2)CC1 | 39% (active)
CCOc1ccccc1NC(=O)Cn1c(=O)n(Cc2nc(C)no2)c(=O)c2ccccc21 | 81% (inactive)
CCNC(=O)c1c(NC(=O)Cc2coc3ccc(CC)cc23)sc2c1CCCC2 | 79% (inactive)
O=C1OC(Nc2ccccc2C(F)(F)F)c2ccccc21 (centres undefined) | 45% (inactive)
COc1ccc(Nc2nc(N)c3cc(OC)c(OC)cc3n2)cc1 | 87% (inactive)
Cc1ccc(C)c(N2CCN(S(=O)(=O)c3cn(C)c(C)n3)CC2)c1 | 72% (inactive)
O=C(CSc1ccccc1)NCc1ccc2c(c1)CCN2C(=O)c1ccc(F)cc1 | 88% (inactive)
COc1ccc(-c2noc(CCC(=O)Nc3ccccc3Cl)n2)cc1OC | 97% (inactive)
CCOc1ccc(Nc2nc(N)c(C(=O)c3ccccc3Cl)s2)cc1 | 0% (active)
Cc1cc(C)c(NC(=O)Cn2c(=O)n(Cc3ccc(C(=O)NCc4ccco4)cc3)c(=O)c3sccc32)c(C)c1 | 173% (inactive)
CCCCSCCCNC(=O)c1cn(CC)c2ccc(S(=O)(=O)N(C)C3CCCCC3)cc2c1=O | 24% (active)
CCOC(=O)c1c(C)oc2nc(C)nc(NCCc3ccc(SC)cc3)c12 | 83% (inactive)
